# Results published in PubChem BioAssay (EPA / NIEHS).
# Several values for one entry are separate records, joined by “and”; a condition that tells them apart may be missing. Equal entries are not always repeated. Some structures have more than one record in an assay (separate samples or runs), and their calls can disagree. Activity calls are given as the source filed them. The calls were made as follows: active = hit-call score of the fitted dose curve at least 0.9, where 1 is the maximum; inactive = score below 0.9.
# Test: ATG_Sox_CIS: Attagene CIS-FACTORIAL HepG2 Assay for human SRY-box transcription factor (SOX) (AID 2282960)
# Details: HepG2 Attagene cis-factorial SOX reporter, mRNA; actives raise or lower the signal
# Description: ATG_CIS is a cell-based, multiplexed-readout assay that uses HepG2, a human liver cell line, with measurements taken at 24 hours after chemical dosing in a 24-well plate.ATG_Sox_CIS is one of 52 assay component(s) measured or calculated from the ATG_CIS assay. It is designed to make measurements of mRNA induction, a form of inducible reporter, as detected with fluorescence intensity signals by Reverse transcription polymerase chain reaction (RT-PCR) and Capillary electrophoresis technology.Data from the assay component ATG_Sox_CIS was analyzed into 1 assay endpoint. This assay endpoint, ATG_Sox_CIS, was analyzed with bidirectional fitting relative to DMSO as the negative control and baseline of activity. Using a type of inducible reporter, measures of mRNA for gain or loss-of-signal activity can be used to understand the reporter gene at the transcription factor-level as they relate to the gene SOX1. Furthermore, this assay endpoint can be referred to as a primary readout, because this assay has produced multiple assay endpoints where this one serves a reporter gene function. To generalize the intended target to other relatable targets, this assay endpoint is annotated to the dna binding intended target family, where the subfamily is HMG box protein.
# Human liver HepG2 cells are transiently transfected with multiple reporter transcription units (MRTUs) in 6-well plates using FuGene 6 reagent (Roche; 3 ml FuGene/1 mg DNA). The MRTU constructs are regulated by a cis-regulating element (promoter). […] A major difference between the CIS and TRANS system is that in CIS activities of endogenous TFs are measured, whereas the TRANS assay evaluates changes in activities of exogenous, chimeric NR-Gal4 proteins. […] At the end of 24 hour incubation, total RNA was isolated using TriZol reagent (Invitrogen). The isolated RNA is then reverse-transcribed using oligo(dT) primer and Mo-MLV reverse transcriptase (Invitrogen) with DNAse I (Ambion) treatment for 30 min. The one-tenth of the produced cDNA was amplified by PCR using Taq DNA polymerase (Invitrogen) and two reporter sequence-specific primers. The PCR products were fluorescently labeled by primer extension with 6-arboxyfluorescein (6-FAM) 5'-labeled reporter sequence-specific primer (2 min at 95 C, 20 s at 68 C and 10 min at 72 C) and these products were digested with 5U of HpaI (New England Biolabs) for 2h at 37 C. The fragments were purified using Qiaquick PCR columns (Qiagen), analyzed on an ABI 3130xL genetic analyzer (Applied Biosystems) with peak positions identified by using a set of X-rhodamine (ROX)-labeled MapMarker1000 molecular weight standards (BioVentures). The raw capillary electrophoresis data was processed using Attagraph software (Attagene).
SMILES,outcome,AC50
Cc1cc(=O)[nH]o1,inactive,
Fc1ccc(C2(Cn3cncn3)OC2c2ccccc2Cl)cc1 (stereo not given),inactive,
C=CC(=O)N(C)C,inactive,
CC(=O)[O][Hg][c]1ccccc1,inactive,
CC(C)(OO)c1ccccc1,inactive,
ClCc1ccccn1,inactive,
CCC[CH2][Sn]([CH2]CCC)([CH2]CCC)[O]C(=O)c1ccccc1,inactive,
O=C1C(Cl)=C(Cl)C(=O)c2ccccc21,inactive,
O=C/C=C/c1ccccc1,inactive,
O=C(O)C(F)(F)C(F)(F)C(F)(F)C(F)(F)C(F)(F)C(F)(F)C(F)(F)C(F)(F)C(F)(F)C(F)(F)F,inactive,58.4 µM (active)
CC(C)c1ccc(CO)cc1,inactive,
Oc1ccc(-c2ccccc2)cc1,,145 µM (active)
CCC(=O)C(CC(C)N(C)C)(c1ccccc1)c1ccccc1 (stereo not given),inactive,
ClC1=C(Cl)[C@]2(Cl)[C@H]3[C@H]([C@H]4C=C[C@H]3C4)[C@@]1(Cl)C2(Cl)Cl,inactive,
Nc1cccc2ccccc12,inactive,
C[C@]12CC[C@H](O)CC1=CC[C@@H]1[C@@H]2CC[C@]2(C)C(=O)CC[C@@H]12,inactive,
CC(C)(c1ccc(OCC2CO2)cc1)c1ccc(OCC2CO2)cc1 (stereo not given),inactive,
CC1CN1P(=O)(N1CC1C)N1CC1C (stereo not given),inactive,
CC(C)CCCCCCOC(=O)c1ccccc1C(=O)OCCCCCCC(C)C,inactive,

SMILES,outcome,AC50
CC(Br)C(=O)O (stereo not given),inactive,
CC(=[OH+])/C=C(/C)[O-].CC(=[OH+])/C=C(/C)[O-].CC(=[OH+])/C=C(/C)[O-].[Fe],inactive,
COc1cc(OC)nc(NC(=O)NS(=O)(=O)c2ncccc2C(=O)N(C)C)n1,inactive,
O=C1C2(Cl)C3(Cl)C4(Cl)C(Cl)(Cl)C5(Cl)C3(Cl)C1(Cl)C5(Cl)C24Cl (stereo not given),inactive,5.49 µM (active) and 15.5 µM (active)
CN(CCCC(=O)c1cccnc1)N=O,inactive,
CN(C)N=O,inactive,
CC(=O)C=C(C)C,inactive,
C1CCC(NC2CCCCC2)CC1,inactive,
COc1ccccc1OC,inactive,
Cc1ccccc1N,inactive,
CCC[CH2][Sn]([Cl])([Cl])[Cl],inactive,
CC12CC1(C)C(=O)N(c1cc(Cl)cc(Cl)c1)C2=O (stereo not given),inactive,
COC[C@H](C)N(C(=O)CCl)c1c(C)csc1C,inactive,
CCC(C)(C)c1ccc(O)c(C(C)(C)CC)c1,inactive,
ClC1=C(Cl)[C@]2(Cl)[C@@H]3[C@@H](Cl)[C@@H](Cl)C[C@@H]3[C@@]1(Cl)C2(Cl)Cl,inactive,
Nc1ccc(Cl)cc1C(=O)c1ccccc1,inactive,
CC(=[OH+])/C=C(/C)[O-].CC(=[OH+])/C=C(/C)[O-].CC(=[OH+])/C=C(/C)[O-].[Al],inactive,
O=C(c1ccccc1)C(Cl)Cl,,25.7 µM (active)
Nc1ccc(-c2ccc(N)c(Cl)c2)cc1Cl,inactive,
